Out of some 400,000 compounds screened, about 2,100 (0.53%) were called active. Another 14% or so got no clear call; they are omitted. How the calls were made is not given here. Only a selection was taken, and actives are over-represented in it overall.
target: Ataxin-2 (Homo sapiens) (UniProt Q99700); test: qHTS for Inhibitors of ATXN expression.; format: functional
Sequence (Q99700 whole entry): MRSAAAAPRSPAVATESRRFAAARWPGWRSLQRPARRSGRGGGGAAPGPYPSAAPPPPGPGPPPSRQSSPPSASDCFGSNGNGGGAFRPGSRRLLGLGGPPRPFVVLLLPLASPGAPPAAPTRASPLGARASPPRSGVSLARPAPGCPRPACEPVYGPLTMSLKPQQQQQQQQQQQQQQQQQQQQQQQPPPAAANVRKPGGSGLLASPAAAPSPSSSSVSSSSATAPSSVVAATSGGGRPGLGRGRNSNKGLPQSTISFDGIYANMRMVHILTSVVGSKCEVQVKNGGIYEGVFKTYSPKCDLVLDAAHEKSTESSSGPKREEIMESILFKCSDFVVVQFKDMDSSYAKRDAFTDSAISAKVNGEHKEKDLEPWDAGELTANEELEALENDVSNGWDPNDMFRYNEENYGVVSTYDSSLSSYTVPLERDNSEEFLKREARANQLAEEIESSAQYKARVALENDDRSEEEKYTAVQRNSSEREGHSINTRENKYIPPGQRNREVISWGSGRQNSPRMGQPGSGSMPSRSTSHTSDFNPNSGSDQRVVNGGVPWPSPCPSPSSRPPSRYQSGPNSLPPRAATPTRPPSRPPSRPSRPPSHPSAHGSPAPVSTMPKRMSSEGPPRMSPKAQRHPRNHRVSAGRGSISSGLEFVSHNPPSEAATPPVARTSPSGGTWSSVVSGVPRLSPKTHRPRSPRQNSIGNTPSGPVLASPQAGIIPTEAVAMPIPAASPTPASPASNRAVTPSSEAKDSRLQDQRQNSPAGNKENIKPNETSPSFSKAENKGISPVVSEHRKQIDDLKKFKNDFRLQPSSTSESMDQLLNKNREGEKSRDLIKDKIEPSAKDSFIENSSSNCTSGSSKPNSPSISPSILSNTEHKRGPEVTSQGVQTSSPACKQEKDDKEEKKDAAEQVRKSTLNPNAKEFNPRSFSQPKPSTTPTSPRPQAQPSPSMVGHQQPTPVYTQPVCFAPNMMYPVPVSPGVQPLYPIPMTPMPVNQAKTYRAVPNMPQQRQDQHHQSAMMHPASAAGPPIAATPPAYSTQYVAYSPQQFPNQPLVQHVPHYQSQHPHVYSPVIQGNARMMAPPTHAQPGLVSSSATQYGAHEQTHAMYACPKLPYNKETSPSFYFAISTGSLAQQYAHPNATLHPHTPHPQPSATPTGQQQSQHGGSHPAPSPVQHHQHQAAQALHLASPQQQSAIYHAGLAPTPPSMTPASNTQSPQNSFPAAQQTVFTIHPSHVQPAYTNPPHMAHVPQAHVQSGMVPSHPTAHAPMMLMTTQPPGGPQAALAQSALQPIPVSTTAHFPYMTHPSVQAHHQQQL

Row | Structure (SMILES) | Potency
1 | CCN(CC)S(=O)(=O)c1ccc2c(c1)N(CC(=O)N1CCN(c3cccc(C)c3)C(C)C1)C(=O)CO2 (stereo unspecified) | 35.5 µM (active)
2 | N#Cc1c(N)n(CCNC(=O)c2ccccc2)c2nc3ccccc3nc12 | inactive
3 | Cc1cccn2c(=O)c3cc(C(N)=S)c(=N)n(CCCOC(C)C)c3nc12 | inactive
4 | Cc1cc(=O)oc2cc(OC(=O)c3cncc(Br)c3)ccc12 | inactive
5 | CCOC(=O)c1cc2c(=O)n3ccccc3nc2n(CC(C)C)/c1=N\C(=O)COc1ccc(Cl)cc1 | inactive
6 | COc1cc2c(cc1OC)C(c1ccccc1Cl)N(C)CC2 (stereo unspecified) | inactive
7 | CCOC(=O)CSc1nnc2n(-c3ccccc3)c(=O)c3c4c(sc3n12)CC(C(C)(C)C)CC4 (stereo unspecified) | 35.5 µM (active)
8 | CCC[C@@H](CN[C@@H](CNC)[C@H](C)CC)NCC1CCC(C(C)(C)C)CC1 (stereo partly specified) | 35.5 µM (active)
9 | Cc1cccn2c(=O)c3cc(C(=O)NC4CCCC4)c(=N)n(CCc4ccccc4)c3nc12 | inactive
10 | Cc1ccc(S(=O)(=O)N2C[C@@H](C)[C@]3(C2)[C@H](O)[C@H](OC(=O)Nc2cccs2)C[C@H]2C(=O)N(c4ccccc4)C(=O)[C@H]23)cc1 | 35.5 µM (active)
11 | CCN(CC)CCNC(=O)C(Cl)=C1C(Cl)=C(Cl)C(Cl)=C1Cl | 44.7 µM (active)
12 | O=C(CC1C(=O)NC2CCCCC2N1C(=O)c1ccc([N+](=O)[O-])cc1)Nc1ccccc1 (stereo unspecified) | inactive
13 | CC(=O)Nc1ccc(NC(=O)CC2CCCC2)cc1 | inactive
14 | O=S(=O)(O)c1ccc(SCc2ccccc2)nc1 | inactive
15 | COCCN(CCOC)Cc1c(O)ccc2c1O/C(=C\c1ccc(C)o1)C2=O | inactive
16 | CCc1cc(=O)oc2c(C)c(O[C@@H]3O[C@H](CO)[C@@H](O)[C@H](O)[C@H]3O)ccc12 | inactive
17 | COc1ccccc1-c1sc2ccccc2c1-c1ccc(OCCN2CCCCC2)cc1 | 35.5 µM (active)
18 | COC(=O)CN1C(=O)N/C(=C/c2cc(Cl)c(OC)c(OC)c2)C1=O | inactive
19 | C=CCNC(=S)N/N=C(\C)c1ccccn1 | 2.51 µM (active)
20 | CCOC(=O)c1cc(C(=O)c2cc(Cl)ccc2O)coc1=N | inactive
21 | Cc1ccc(C(=O)N/C(=C/c2ccc(-c3ccc([N+](=O)[O-])cc3)o2)C(=O)NCCCN(C)C)cc1 | inactive
22 | COc1cccc(C(=O)Oc2c(Br)cc(Br)cc2/C=N/NC(=O)c2cc(C)[nH]n2)c1 | inactive
23 | COC(=O)c1c(NC(=O)c2ccc(S(=O)(=O)N(C)C3CCCCC3)cc2)sc2c1CCN(C)C2 | inactive
24 | COc1ccc(S(=O)(=O)N2CCN(Cc3cc(OC)c(OC)cc3OC)CC2)cc1 | inactive

Row | Structure (SMILES) | Potency
25 | Cc1ccc(-n2nc(C)c(NC(=O)CCl)c2C)cc1C | 35.5 µM (active)
26 | O=c1[nH]c(=O)c2nc(-c3ccc(Cl)cc3)cnc2[nH]1 | inactive
27 | Cc1ccc(OCC(=O)Nc2ccc(Cl)cc2)c(-n2nc3ccccc3n2)c1 | 39.8 µM (active)
28 | O=C(Nc1cc[n+](-c2nc3ccccc3nc2[N-]S(=O)(=O)c2ccc(Cl)cc2)cc1)c1cccs1 | inactive
29 | COc1ccc(-c2cn3nc4c(nc3n2)CCCC4)cc1 | inactive
30 | CCOC(=O)C(C)Sc1cnccn1 (stereo unspecified) | inactive
31 | C/C(=N\NC(=O)CSCc1ccc([N+](=O)[O-])cc1)c1ccccc1 | inactive
32 | COc1ccc(Br)cc1CN(C)CC(=O)NCc1ccc(F)cc1 | inactive
33 | CCN1CCN(S(=O)(=O)c2ccc3c4c(cccc24)C(=O)N3CC)CC1 | inactive
34 | CCOc1ccccc1CNC(=O)C1CCN(c2nnc(C)c3c(C)n(-c4ccc(C)cc4)nc23)CC1 | 35.5 µM (active)
35 | Cc1cccc(NC(=O)c2c(C)nn(-c3ccccc3)c2Cl)c1 | inactive
36 | CCOc1ccc2nc3cc(N=Nc4ccc(N)nc4N)ccc3c(N)c2c1 | 10.6 µM (active)
37 | COC(=O)CCCC(=O)NC1CCCc2c1cnn2-c1ccc(F)cc1F (stereo unspecified) | inactive
38 | CCOC(=O)c1c(N)n(-c2ccc(CC)cc2)c2nc3ccccc3nc12 | inactive
39 | N#Cc1ccc(C(=O)CSc2nnc(O)n2-c2cccnc2)cc1 | inactive
40 | O=C(CCl)N(c1ccccc1)C1CCS(=O)(=O)C1 (stereo unspecified) | 17.8 µM (active)
41 | CCN(C(=O)COc1cccc2cccnc12)C1CCS(=O)(=O)C1 (stereo unspecified) | inactive
42 | O=C(CNC(=O)c1ccccc1Br)N/N=C/c1ccccc1O | inactive
43 | CCOC(=O)c1c(C)[nH]c(C)c1C(=O)COC(=O)c1ccc([N+](=O)[O-])s1 | inactive
44 | COC(=O)C1=C(C)NC(=O)NC1c1ccc(OC(=O)c2ccco2)cc1 (stereo unspecified) | inactive
45 | Cc1ccc(C(=O)C2=C(O)C(=O)N(Cc3cccnc3)C2c2ccc(Cl)cc2)o1 (stereo unspecified) | inactive
46 | CCc1ccc(/C(C)=N/NC(=O)c2ccc(-n3cnnn3)cc2)cc1 | inactive
47 | COc1ccc2cc(/C=N/NC(=O)CN(c3ccccc3C)S(=O)(=O)c3ccccc3)c(Cl)nc2c1 | inactive
48 | COc1cc2c(cc1OC)C(C)N(S(=O)(=O)c1cnc(Cl)c(Cl)c1)CC2 (stereo unspecified) | 12.6 µM (active)

Row | Structure (SMILES) | Potency
49 | C=C1C(=O)[C@]23C[C@H]1CC[C@H]2[C@]1(C)[C@@H](O)CC[C@@](C)(C(=O)O)[C@H]1C[C@@H]3O | 12.6 µM (active)
50 | C=C1C(=O)[C@]23C[C@H]1CCC2[C@@]1(C)C(C[C@@H]3O)[C@](C)(C(=O)OC)CC[C@@H]1O (stereo partly specified) | 35.5 µM (active)
51 | COC(=O)N1C(=O)[C@@](c2ccccc2)(C2CCCC2)N1C(=O)OC | 17.8 µM (active)
52 | FC(F)(F)c1ccc(Cl)c(-n2c(S)nnc2-c2cc(C3CC3)[nH]n2)c1 | inactive
53 | COc1ccc(Cl)cc1NC(=O)Cn1c(=O)n(CCCC(=O)NCCc2ccc(OC)c(OC)c2)c(=O)c2ccccc21 | 39.8 µM (active)
54 | O=c1cc(-c2ccccc2)oc2ccc(O)cc12 | inactive
55 | Cc1cccc(C2=NN(c3ccc(Br)cc3)[C@@H](C(=O)N3CCOC3=O)[C@@H]2c2ccc(Cl)cc2)c1 | inactive
56 | CCCCCc1c(-c2ccc(Cl)cc2)ncn1CCc1ccccc1OC | 39.8 µM (active)
57 | CCN(CC)C(=O)c1cc2c(=O)n3cccc(C)c3nc2s1 | inactive
58 | Cc1ccsc1C(=O)N1CCN(c2ccccn2)CC1 | inactive
59 | CNC(=O)COC(=O)c1c2c(nc3ccccc13)CCC2 | inactive
60 | CN(/N=C/c1cc(Br)cc(Br)c1O)c1cccc(C(F)(F)F)n1 | inactive
61 | O=C(C1CCN(c2ncnc3c2nc2n3CCCCC2)CC1)N1CCN(c2ccc(F)cc2)CC1 | 22.4 µM (active)
62 | CCc1nccn1C(=O)c1cnn2c(C(F)F)cc(-c3ccc(C)cc3)nc12 | 31.6 µM (active)
63 | CCN(CC)c1ccc2c(C)c(Cl)c(=O)oc2c1 | inactive
64 | COc1ccc(C(=O)NNC(=O)CSc2nc3c(=O)n(C)c(=O)n(C)c3[nH]2)cc1 | inactive
65 | COc1ccc(CNC(=O)CNS(=O)(=O)c2cccs2)cc1 | inactive
66 | C=CC[C@@H](Cc1ccc(F)cc1)C(=O)OC[C@H]1CCCN1C(=O)[C@H](CC=C)CC(=O)N(CCO)Cc1ccccc1 | 35.5 µM (active)
67 | O=C(CCc1ccccc1)NC(NC(=S)Nc1ccc(Cl)cc1)C(Cl)(Cl)Cl (stereo unspecified) | 39.8 µM (active)
68 | COc1ccc(C(=O)COC(=O)/C=C/c2ccco2)cc1F | inactive
69 | O=C(c1ccc(Br)cc1)C(CN1CCOCC1)c1ccccc1 (stereo unspecified) | 29.9 µM (active)
70 | CCCCNc1ccc2c3c(cccc13)C(=O)N(CCCC)C2=O | inactive
71 | O=[N+]([O-])c1ccc(Sc2cccc[n+]2[O-])c2nonc12 | 6.7 µM (active)
72 | CCn1c(C)nc2cc(C(=O)N/N=C(\C)c3ccccc3O)ccc21 | inactive

Row | Structure (SMILES) | Potency
73 | CC(=O)Nc1ccc(OC(F)(F)Cl)cc1 | inactive
74 | CC(Sc1ccccc1)C(=O)NN=C1CCCCCCC1 (stereo unspecified) | inactive
75 | CC1CCc2cc(F)ccc2N1C(=O)CSc1n[nH]c2c3cc(F)ccc3nc-2n1 (stereo unspecified) | 22.4 µM (active)
76 | Cc1ccc(C)c(-n2c(N)c(C#N)c3nc4ccccc4nc32)c1 | inactive
77 | Cc1cc(O)cc2c(=O)c3ccccc3sc12 | inactive
78 | CC1CC(=NNC(=O)C2COc3ccccc3O2)CC(C)(C)C1 (stereo unspecified) | inactive
79 | COC(=O)c1c(NC(=O)c2ccc(N(C)S(=O)(=O)c3ccc(C)cc3)cc2)sc2c1CCCC2 | inactive
80 | COc1cc(/C=C2/C(=N)N3C(SC)=NSC3=NC2=O)ccc1OC(=O)c1ccco1 | inactive
81 | CCCc1cc(=O)oc2c(C)c(O)c(CN3CCCCC3)cc12 | inactive
82 | CCn1c(=N)c(C(=O)NCc2ccccc2)cc2c(=O)n3cc(C)ccc3nc21 | inactive
83 | O=C(Oc1ccc(OC(=O)C2CCC2)cc1)C1CCC1 | inactive
84 | COc1ccc(S(=O)(=O)NCCc2cn3nc(C)c(C)nc3n2)cc1 | inactive
85 | CCOc1cccc(C2c3c(-c4cc(C)ccc4O)n[nH]c3C(=O)N2Cc2ccco2)c1 (stereo unspecified) | 39.8 µM (active)
86 | Nn1c(Cc2ccccc2)nc2ccccc2c1=O | inactive
87 | CCCOc1ccccc1C1C(C(=O)OC)=CN(C(C)C)C=C1C(=O)OC | inactive
88 | O=C1OCCN1C(=O)[C@H]1[C@H](c2ccc(F)cc2)C(c2ccccc2)=NN1c1ccccc1 | inactive
89 | C=CCn1c(=N)c(C(=O)NCCCOC)cc2c(=O)n3cc(C)ccc3nc21 | inactive
90 | O=Cc1cn(-c2ccccc2)nc1-c1cc2cc(O)ccc2oc1=O | inactive
91 | O=C(COC(=O)/C=C/c1ccc(S(=O)(=O)N2CCc3ccccc32)cc1)NC1CCS(=O)(=O)C1 (stereo unspecified) | inactive
92 | CN(C)/C=N/C(=S)Nc1ccc(Cl)cc1 | inactive
93 | Cc1cc(C)c2c(N)c(C(=O)C(C)(C)C)sc2n1 | inactive
94 | O=C(COC(=O)c1cccnc1O)Nc1ccc(N2CCCCC2)cc1 | inactive
95 | Cc1nc2c(o1)C(=O)c1ccccc1C2=Nc1ccccc1 | 31.6 µM (active)
96 | Cc1nc2c(OCc3ccc(Cl)cc3Cl)cccn2c1N(C)Cc1cccs1 | 8.91 µM (active)
